BaF3 parental: parental Ba/F3 viability inhibition as JAK2V617F counter-screen | inhibition, % at 5.6 µM | CellTiter-Glo ATP luminescence | AID 1486 | 220,000 compounds, 1.1% hits;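 active = inhibition above a per-campaign cutoff, the mean inhibition of all tested compounds plus 3 SD, cut at about 27% in these data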;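 note: 0% = DMSO wells and 100% = JAK Inhibitor I control wells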
Ba/F3 V617F tox: reduce viability of Ba/F3 cells dependent on JAK2V617F. AID 1446. Ba/F3 EpoR-JAK2V617F viability, ATP luminescence. 220,000 compounds, 1.1% hits. inhibition, % at 5.6 µM;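 active = inhibition above the campaign mean plus 3 SD over all tested compounds, cut at about 24% in these data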;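 note: cytokine-independent growth of Ba/F3 cells driven by EpoR plus mutant JAK2; 0% = DMSO-treated cells and 100% = JAK inhibitor I control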
APP 5UTR inh: APP translation inhibition; SH-SY5Y APP 5'UTR-luciferase reporter, luminescence; inhibition, % at 2 µM; 190,000 compounds, 0.82% hits;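 active = inhibition above a set limit, derived from the sample mean plus 3 SD, cut at about 45% in these data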
IEC-6 cytotox: IEC-6 cytotoxicity, counter-screen for KLF5 inhibitors; luminescence viability; inhibition, % at 5 µM; 290,000 compounds, 0.78% hits; in the data active = inhibition above about 22%;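 note: 0% = plate median of test compound wells and 100% = cytotoxic reference compound wells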
aSyn UTR inh: 5' untranslated region of α-synuclein, MLPCN primary screen; alpha-synuclein 5'UTR reporter, inhibitor activity; inhibition, % (tested at 7.5 µM); 300,000 compounds, 0.82% hits; AID 1813; in the data active = inhibition above about 60%;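 note: H4 neuroglioblastoma cells stably carrying SNCA 5'UTR luciferase fusion; 0% = DMSO wells and 100% = positive control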
KLF5 inh: inhibitors of KLF5 expression | DLD-1 KLF5 promoter-luciferase reporter, luminescence | inhibition, % at 5 µM | 290,000 compounds, 0.23% hits;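 active = inhibition above a per-plate limit of that plate's mean compound inhibition plus 3 SD, cut at about 60% in these data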;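 note: 0% = DMSO wells and 100% = LY294002 at 200 µM; higher means less KLF5 promoter-driven luciferase light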
Starred values were filed as active, the others as inactive; . = no result given. An excerpt weighted towards active compounds, which were near 2.2% of everything screened.

SMILES	BaF3 parental	Ba/F3 V617F tox	APP 5UTR inh	IEC-6 cytotox	aSyn UTR inh	KLF5 inh
O=C(CC1C(=O)NCCN1Cc1ccccc1C(F)(F)F)NCCn1cccn1 (stereo not drawn)	4	1	2	5	8	-2
O=S(=O)(c1ccc(Cl)cc1)N1CCN(Cc2ccc(O)c3ncccc23)CC1	2	0	34	2	77*	6
Cc1ccc(Nc2nc(-c3sc(N)nc3C)cs2)cc1	.	.	.	-1	-134	-77
O=Cc1cc2ccccc2nc1SCc1ccc(Cl)c(Cl)c1	-1	-3	8	1	109*	-18
Cn1c(=O)c2c(=O)cc(NNC(=O)C(C)(C)C)[nH]c2n(C)c1=O	3	3	46*	4	15	-25
CCOc1ccccc1-n1c(SCC(=O)Nc2ccc(CC)cc2)nc2n[nH]c(C)c2c1=N	1	2	-8	7	84*	-8
Cc1ccc(C)c(OCc2ccc(C(=O)N3N=C(C(F)F)CC3(O)C(F)F)o2)c1 (stereo not drawn)	2	-1	20	3	30	-5
C/C(=N\NC(=O)c1ccccn1)c1ccc(Cl)cc1	2	-3	.	3	-45	-126
CCOc1cc(/C=N/NC(N)=O)cc(Br)c1OCc1ccccc1	.	.	.	.	45	.
COc1cccc(-c2cc(C(F)(F)F)n3nc(N)nc3n2)c1	2	1	10	4	26	-5
O=[N+]([O-])c1ccc(Nc2ccccn2)c([N+](=O)[O-])c1	49*	29*	-2	-2	6	-15
C=CCNc1cc(N2CCCC2)ccc1[N+](=O)[O-]	6	3	57*	7	35	-4
CC(=O)Nc1cccc(C(=O)OC2CCOC2=O)c1 (stereo not drawn)	.	.	.	-3	-14	-17
NC(N)=NC(N)=Nc1cccc2ccccc12	4	3	.	1	-3	1
CSCC[C@H](N)C(=O)NCC1CCC(C(=O)Nc2ccc3c(c2)OCO3)CC1 (stereo partly drawn)	.	.	.	-3	12	5
CN1CCN(CCCN(Cc2ccco2)C(=S)Nc2ccc(Cl)cc2)CC1	29*	40*	-15	2	12	-7
COc1ccc(C)cc1NC(=O)C1CCN(C(=O)c2ccco2)CC1	.	.	.	-5	7	-17
OC(CNc1ccccc1)COc1ccc(OCC(O)CNc2ccccc2)cc1 (stereo not drawn)	34*	24*	-7	16	-3	13
COc1ccc(CC(=O)Nc2cc(Cl)ccc2O)cc1	42*	70*	-2	4	-21	-22
COc1ccc(-c2cc3nc[nH]c(=O)c3s2)cc1	4	1	-29	0	-31	-37
CNC[C@@H](CC1CCCCC1)NC[C@H](CC(C)C)NCCc1cccc(C(F)(F)F)c1	.	.	.	-6	122*	10
CNC(=S)NNC(=O)c1cccc(N(C)C)c1	7	1	-10	5	13	-7
CS(=O)(=O)N(CC(=O)N1CCc2ccccc2C1)Cc1ccc(F)cc1	.	.	.	-12	17	-16
Cc1nn(CCCC(=O)Nc2cccnc2Cl)c(C)c1[N+](=O)[O-]	9	1	4	-6	13	-25
Cc1c(C(C)C)c(=O)n(-c2ccc(S(=O)(=O)NCc3ccccc3)cc2)n1C	72*	42*	8	6	-35	-21
SMILES	BaF3 parental	Ba/F3 V617F tox	APP 5UTR inh	IEC-6 cytotox	aSyn UTR inh	KLF5 inh
Cc1ccc(-c2noc(CNC(=O)c3ccc4c(c3)OCO4)n2)cc1	.	.	.	-4	-2	13
CCC1CCCCN1C(=S)NC(=O)c1cccc([N+](=O)[O-])c1 (stereo not drawn)	.	.	.	10	-2	-11
O=C(Oc1cc(Cl)ccc1Cl)c1ccc(N2CCOCC2)c([N+](=O)[O-])c1	4	-1	15	-6	7	-30
Cc1ccc(NC(=O)CCn2c(=O)c3cccn3c3ccccc32)c(C)c1	.	.	.	-8	-18	-23
CC(C)(C)c1ccc(/C=C(\c2nc3ccccc3[nH]2)S(=O)(=O)c2ccccc2)cc1	.	.	.	.	-78	.
CCCCn1c(CN(C)Cc2ccccc2)nc2c1c(=O)n(C)c(=O)n2C	29*	7	-7	8	-1	-28
C=CCN=c1scc(-c2ccccc2)n1/N=C/c1ccccn1	57*	53*	-99	31*	-68	-67
COc1cc(C2C(C#N)=C(N)Oc3cc4c(cc32)OCO4)cc(OC)c1OC (stereo not drawn)	89*	93*	93*	85*	111*	86*
CCC(C)[C@H](NC(=O)NC(C)C)C(=O)O (stereo partly drawn)	92*	3	1	1	16	-14

Screening data: PubChem BioAssay, several laboratories
